The values below come from PubChem BioAssay (EPA / NIEHS).

Several values for one entry are separate records, joined by “and”; a condition that tells them apart may be missing. Equal entries are not always repeated. Inconclusive results are not listed. Activity calls are given as the source filed them. Rule for the calls, unless noted: active = hit-call score of the fitted dose curve at least 0.9, where 1 is the maximum; inconclusive = response in the unintended direction; inactive = score below 0.9.

Assay [1] can be described thus: IUF_NPC2-5_viability_120hr: Viability Assessment at 120 hours in the Leibniz Research Institute for Environmental Medicine (IUF) Neural Progenitor Cell Migration and Differentiation Assay (NPC2-5) (AID 2284312; active = hit-call score of the fitted dose curve at least 0.9, where 1 is the maximum; inactive = score below 0.9). A digest of the protocol:
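Alamar blue resorufin fluorescence read after 5 days of differentiation, with compound present from day 0 and replenished at day 3. Primary hNPC spheres on laminin-coated plates, 37C; seven concentrations plus solvent control, fitted against DMSO.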

Assay [2] in a line: VALA_TUBIPS_Antagonist_TubuleLength: VALA Sciences human iPS-derived Endothelial Tubule Formation (TUBIPS) Antagonist Assay (AID 2284313). A digest of the protocol:
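Tubule length was quantified by high-content imaging of CD31- and nuclear-stained cells, with 0.1% DMSO as neutral and 100 uM suramin as inhibition control. Compounds were applied for 3 days, in 10 ng/ml VEGF, to cultures pre-grown 3 days.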

Assay [3] is described as follows: CCTE_Mundy_HCI_iCellGluta_NOG_NeuriteLength: CCTE's Neurite Outgrowth Assay in iCellGluta cells for Neurite Length, Mundy Lab (AID 2284318). The essentials: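 Automated high-content imaging of betaIII-tubulin (Alexa Fluor-488) and Hoechst-stained cells gave neurite length, normalized to the DMSO baseline.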
A short description of assay [4]: IUF_NPC1_cytotoxicity_72hr: Cytotoxicity Assessment at 72 hours in the Leibniz Research Institute for Environmental Medicine (IUF) Neural Progenitor Cell Proliferation Assay (NPC1) (AID 2284332).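 Note: rising LDH signal means more cytotoxicity.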 The essentials:
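Readout is fluorescence from LDH-dependent resazurin conversion, sampled from culture medium after compound contact lasting 72 h. Each well holds one 0.25-0.35 mm human progenitor sphere kept at 37C, 5% CO2 with EGF and FGF.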

Assay [5] can be described thus: VALA_TUBIPS_Antagonist_CellCount: Viability Assessment in the VALA Sciences human iPS-derived Endothelial Tubule Formation (TUBIPS) Antagonism Assay (AID 2284335).
A short description of assay [6]: VALA_TUBHUV_Agonist_TubuleLength: VALA Sciences human Umbilical Vein Endothelial Tubule Formation (TUBHUV) Agonism Assay (AID 2284337). A digest of the protocol: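 Tubule length quantified by CD31 immunofluorescence imaging after fixation. HUVEC-HDF co-cultures (1:3) pre-grown 3 days with 10 ng/ml VEGF, then dosed 3 days in VEGF medium; 0.1 % DMSO vehicle baseline.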

Assay [7] in a line: VALA_TUBIPS_Agonist_CellCount: Viability Assessment in the VALA Sciences human iPS-derived Endothelial Tubule Formation (TUBIPS) Agonism Assay (AID 2284338).
Assay [8] is described as follows: VALA_MIGHUV2_CellCount: Viability Assessment in the VALA Sciences human Umbilical Vein Endothelial Cell Migration (MIGHUV) Assay, Area of Scratch Wound after Recovery (AID 2284314). A digest of the protocol:
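Viability read-out: Hoechst-stained nuclei counted by fluorescence imaging after a 24 h recovery period in fixed, scratched HUVEC plates. Compound was dosed within 30 min of scratching at six concentrations (triplicate); DMSO at 0.1 % served as baseline.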

A short description of assay [9]: VALA_MIGHUV2_Bcatenin: VALA Sciences human Umbilical Vein Endothelial Cell Migration (MIGHUV) Assay, Nuclear Translocation of beta-Catenin after Recovery (AID 2284315). The essentials: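 Nuclear beta-catenin imaged by immunofluorescence with Hoechst counterstain in fixed HUVEC, 24 h after scratch wounding and chemical addition. Six-point concentration-response in triplicate; activity scored as signal increase over 0.1% DMSO vehicle.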

Assay [10] in a line: VALA_MIGHUV2_WoundArea: VALA Sciences human Umbilical Vein Endothelial Cell Migration (MIGHUV) Assay, Area of Scratch Wound after Recovery (AID 2284316). A digest of the protocol:
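Wound-area endpoint read by fluorescence imaging of Hoechst-stained nuclei after a 24 h recovery period following scratch of HUVEC monolayers (9000 cells/well). Chemicals dosed within 30 min post-scratch, triplicate 6-point series, 0.1% DMSO vehicle; Cytochalasin D positive control.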

Assay [11] can be described thus: VALA_TUBHUV_Antagonist_TubuleLength: VALA Sciences human Umbilical Vein Endothelial Tubule Formation (TUBHUV) Antagonism Assay (AID 2284325). A digest of the protocol:
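Tubule length was imaged via CD31 immunofluorescence after a further 3-day compound exposure in 10 ng/ml VEGF, following 3-day pre-culture of HUVEC with HDF at 1:3. Vehicle 0.1% DMSO; suramin (100 uM) inhibition control.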

Assay [12] is described as follows: VALA_MIGHUV1_ScratchOnly_CellCount: Viability Assessment in the VALA Sciences human Umbilical Vein Endothelial Cell Migration (MIGHUV) Assay, Scratch Wound Inhibited Recovery (AID 2284327). A digest of the protocol:
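Hoechst-stained nuclei in the scratch wound were counted by high-content imaging after a 24 h recovery period. Scratched HUVEC monolayers received 6-point concentration series, triplicate, in 0.1% DMSO, fit against DMSO.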

Assay [13] is described as follows: VALA_MIGHUV1_ScratchOnly_WoundArea: VALA Sciences human Umbilical Vein Endothelial Cell Migration (MIGHUV) Assay, Area of Scratch Wound Inhibited Recovery (AID 2284336). The essentials: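 Wound area remaining after 24 h recovery imaged by Hoechst nuclear fluorescence in scratched HUVEC cultures, chemicals added within 30 min of scratching across a 6-point series. Gain of signal fitted against 0.1% DMSO; cytochalasin D positive control.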

With `O=P(OC(CCl)CCl)(OC(CCl)CCl)OC(CCl)CCl`, the call in [1], in assay [2], in assay [3], in [4], in assay [5] and in assay [6] was inactive. For the same compound, in assay [7], the call was inactive.
For `CC(C)c1cccc(C(C)C)c1N1C(=O)c2ccc(O)cc2C1=O`, the AC50 in assay [2] is 10.3 µM (active) and 72.7 µM (active); in [8] it was 85.8 µM (active); in assay [9] it was 17.4 µM (active) and 53.1 µM (active); in [10], 17.8 µM (active) and 74 µM (active); in [11], 10.7 µM (active) and 50 µM (active); in [12] it was 11.7 µM (active). For the same compound, the AC50 in assay [13] is 5.98 µM (active) and 22.1 µM (active); in [6], 85 µM (active) and 7.58 µM (active); in assay [7], 80.2 µM (active).
As for `CC[C@H]1OC(=O)[C@H](C)[C@@H](O[C@H]2C[C@@](C)(OC)[C@@H](O)[C@H](C)O2)[C@H](C)[C@@H](O[C@@H]2O[C@H](C)C[C@H](N(C)C)[C@H]2O)[C@](C)(O)C[C@@H](C)C(=O)[C@H](C)[C@@H](O)[C@]1(C)O`, in [3], the compound was classed as inactive.
